Test [1] addresses Glucocorticoid receptor (Homo sapiens) (UniProt P04150). The test can be described thus: qHTS assay for small molecule agonists of glucocorticoid receptor signaling (AID 588532; active means well fitted curve in the direction sought with a large enough effect in the signal ratio, with a control signal flat; the % refers to the signal ratio;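 further: 100% = dexamethasone at 0.1 µM and 0% = DMSO only wells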). The following applies: HeLa MMTV-bla, beta-lactamase ratio, agonist, 18 h; stronger effect = higher value; percent of dexamethasone control, DMSO zero. In short, it runs like this:
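MMTV-bla HeLa beta-lactamase reporter cells in 1% charcoal/dextran FBS medium, compounds up to 92 uM for 18 h at 37 C, CCF4 readout; normalized to 0.1 uM dexamethasone (100%), EC50 and efficacy from Hill fits.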

Test [2] in a line: qHTS assay for small molecule antagonists of peroxisome proliferator-activated receptor delta signaling (AID 588535).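 Further: cells co-treated with a PPAR-delta agonist as stimulator during compound exposure.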 Particulars: HEK293T PPARd-UAS-bla, beta-lactamase FRET ratio, 18 h; 460 nm channel. In short, it runs like this:
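Beta-lactamase reporter read-out (405 nm excitation, 460/530 nm emission) after CCF4 loading for 2 hrs at RT. HEK293T PPAR-delta-UAS-bla cells, 2% charcoal/dextran FBS, compounds for 18 hrs at 37 C. Hill fit gave IC50 and efficacy.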

Test [3] addresses Peroxisome proliferator-activated receptor gamma (Homo sapiens) (UniProt P37231). The test can be described thus: qHTS assay for small molecule antagonists of peroxisome proliferator-activated receptor gamma signaling (AID 588537; active means well fitted inhibition curve with a large enough effect in the signal ratio, with a control signal flat, not every such curve was filed as active; the % refers to the signal ratio;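 further: reporter cells co-stimulated with 50 nM rosiglitazone agonist during compound treatment; % of control where 0% means no effect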). Particulars: HEK293 PPARg-UAS-bla, beta-lactamase ratio, antagonist mode; series mostly up to 76.8 µM. The procedure, abridged:
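Read-out: CCF4 fluorescence (ex 405, em 460/530 nm) after 2 h at RT. Cells were HEK293 carrying a UAS-bla reporter and treated 16 h at 37 C with compound plus rosiglitazone (50 nM final). Normalized to rosiglitazone and DMSO.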

For test [4], the target named is Thyroid hormone receptor beta (Homo sapiens) (UniProt P10828). The test is described as follows: qHTS assay for small molecule agonists of thyroid hormone receptor beta signaling (AID 588545; calls by dose curve). The following applies: TR-UAS-bla GripTite HEK 293, beta-lactamase ratio, agonist mode, 18 h; series mostly up to 76.7 µM. The procedure, abridged:
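Agonist activity was read as beta-lactamase CCF4 fluorescence (405 ex, 460/530 em), scaled between DMSO (0%) and 10 nM T3 (100%), then Hill-fitted for EC50 and efficacy. HEK 293 TR-UAS-bla cells in 2% charcoal/dextran FBS medium were exposed 18 h at 37 C.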
In general terms: In qHTS, concentration-response curves come from the screen itself.

Test [5] is described as follows: qHTS assay for small molecule activators of the p53 signaling pathway (AID 651743; active means well fitted activation curve with a large enough effect in the signal ratio, not every such curve was filed as active; the % refers to the signal ratio; further: % of control where 0% means no effect). Particulars: HCT-116 p53RE-bla, beta-lactamase FRET ratio, 16 h; activation: stronger effect = higher value. In short, it runs like this:
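Reporter: beta-lactamase driven by p53 response elements, stably integrated in HCT-116 cells. Cells seeded at 4,000/well, 5 h preincubation, compound (DMSO) 16 h at 37 C; B/G FRET substrate 2 h RT; fluorescence intensity read.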

The nature of test [6]: qHTS assay for small molecule activators of the nuclear factor-kappa B (NF-kB) signaling pathway (AID 651749; active means well fitted activation curve with a large enough effect in the signal ratio; the % refers to the signal ratio; further: % of control where 0% means no effect). Particulars: NF-kB-bla ME-180 cells, beta-lactamase FRET ratio, 16 h; activation: stronger effect = higher value. In short, it runs like this: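 NF-kB-bla ME-180 cells, 2,000/well; 23 nL compound or DMSO pinned; 16 hr, 37C/5% CO2; beta-lactamase FRET read-out.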
In test [7] the target is Peroxisome proliferator-activated receptor alpha (Homo sapiens) (UniProt Q07869). The test is described as follows: qHTS assay for small molecule agonists of the peroxisome proliferator-activated receptor alpha (PPARalpha) signaling pathway (AID 651778). Further: potency means the concentration at half of the fitted maximal effect. On max response: % of control where 0% means no effect. The following applies: PathHunter PPARalpha complementation, chemiluminescence, 6 h; max response: stronger effect = higher value. The procedure, abridged:
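Enzyme-fragment complementation assay in which ligand-bound PPARalpha translocates and forms an active enzyme that generates chemiluminescence. Cells were plated overnight, exposed to compound for 6 hr at 37 C, and then given detection reagent for 60 min at room temperature.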

Test [8] in a line: qHTS assay for small molecule agonists of the antioxidant response element (ARE) signaling pathway measured by Nrf2-dependant transcriptional activity - cell viability counter screen (AID 720653; active means well fitted curve in the direction sought with a large enough effect in the repeat runs; an effect the other way counts as inactive or inconclusive; further: on the % scale 0 is the no-effect control and ±100 the full control effect). Particulars: ARE-bla HepG2 viability, CellTiter-Glo ATP luminescence, 16 h; max response: stronger effect = lower value. In short, it runs like this: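 ARE-bla HepG2 cells treated with compounds for 16 h at 37C; this counter screen measures viability as intracellular ATP by CellTiter-Glo luminescence after 30 min at room temperature.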

A short description of test [9]: qHTS assay for cell viability of HEK293 cells (AID 743288). Further: on the % scale 0 is the no-effect control and ±100 the full control effect; nearly all actives have a fitted effect of over 50% in size. Particulars: ATP luminescence (CellTiter-Glo), 18 h; max response: stronger effect = lower value. In short, it runs like this:
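Viable-cell counts were inferred from luciferase-based ATP content in HEK293 cells seeded at 2,000/well, pre-incubated ≥5 h, then dosed with DMSO-solubilised compounds for 18 h at 37 C.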

The nature of test [10]: qHTS assay for cell viability of the p53RE-bla HCT-116 cell line (AID 743292). Further: on the % scale 0 is the no-effect control and ±100 the full control effect; nearly all actives have a fitted effect of over 55% in size. Particulars: p53RE-bla HCT-116 viability, ATP luminescence, 16 h; series mostly up to 95 µM. The procedure, abridged: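 CellSensor p53RE-bla HCT-116 cells, 4,000/well, preincubated 5 h at 37 C, then exposed to compounds in DMSO for 16 h at 37 C. Viability read as CellTiter-Glo luminescence (intracellular ATP) after 30 min at room temperature.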

The target of test [11] is Glucocorticoid receptor (Homo sapiens) (UniProt P04150). The test can be described thus: qHTS assay for small molecule antagonists of glucocorticoid receptor signaling (AID 588533; active means well fitted inhibition curve with a large enough effect in the signal ratio, with a control signal flat, not every such curve was filed as active; the % refers to the signal ratio;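 further: cells stimulated with 2 nM dexamethasone as agonist; on the % scale 0 is the no-effect control and ±100 the full control effect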). The following applies: HeLa MMTV-bla, GRE beta-lactamase ratio, antagonist mode, 18 h; series mostly up to 76.8 µM. The procedure, abridged:
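Antagonist-mode qHTS: compound titrations added to GRE-bla HeLa cells, then dexamethasone 2 nM final; 18 h, 37 C. CCF4 FRET fluorescence normalized to dexamethasone and DMSO; IC50 from Hill fit.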

Test [12] deals with Peroxisome proliferator-activated receptor gamma (Homo sapiens) (UniProt P37231). The test can be described thus: qHTS assay for small molecule agonists of peroxisome proliferator-activated receptor gamma signaling (AID 588536; active means well fitted curve in the direction sought with a large enough effect in the signal ratio, with a control signal flat, not every such curve was filed as active; the % refers to the signal ratio;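 further: 0% = DMSO basal wells and 100% = rosiglitazone at 2 µM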). Particulars: HEK293 PPARg-UAS-bla, beta-lactamase ratio, 16 h, percent of rosiglitazone response, DMSO as zero; series mostly up to 76.7 µM. The procedure, abridged: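 Cells were plated and held 6–6.5 h at 37 C, then compounds were added as a titration series. After a further 16 h, CCF4 dye was loaded for 2 h at room temperature and emission at 460/530 nm recorded.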

Test [13] deals with Vitamin D3 receptor (Homo sapiens) (UniProt P11473). The test can be described thus: qHTS assay for small molecule agonists of vitamin D receptor signaling (AID 588543; calls by dose curve;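 further: 0% = DMSO basal and 100% = reference agonist control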). The following applies: HEK293T VDR-UAS-bla, beta-lactamase ratio, 16 h; series mostly up to 76.8 µM. In short, it runs like this: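 Reporter cells (HEK293T, VDR-UAS-bla) were seeded in medium with 2% charcoal-stripped serum and incubated 5 h, then compounds in concentration series were added for 16 h at 37 °C. Stimulation was scaled between DMSO basal and 50 nM 1α,25-dihydroxyvitamin D3.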

Test [14] is described as follows: qHTS assay for small molecule agonists of retinoid X receptor alpha signaling (AID 588544). The following applies: HEK293T RXRa-UAS-bla, beta-lactamase reporter, 18 h; 530 nm emission.
Test [15] in a line: qHTS assay for small molecule antagonists of retinoid X receptor alpha signaling (AID 588546; active means well fitted inhibition curve with a large enough effect in the signal ratio, with a control signal flat, not every such curve was filed as active; the % refers to the signal ratio;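 further: cells stimulated with 9-cis-retinoic acid as agonist; on the % scale 0 is the no-effect control and ±100 the full control effect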). The following applies: HEK293T RXRa-UAS-bla, beta-lactamase ratio, antagonist mode; measured here: W530 green channel, cytotoxicity proxy. The procedure, abridged:
(§1)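 Beta-lactamase reporter inhibition, read as CCF4 fluorescence ratio (ex 405, em 460/530 nm) after 2 h at RT. HEK293T UAS-bla cells, 2500/well, were stimulated with 9-cis-RA at 500 or 100 nM final alongside test compound for 18 h at 37 C.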

In test [16] the target is Retinoic acid receptor RXR-alpha (Homo sapiens) (UniProt P19793). The description is as above. The following applies: HEK293T RXRa-UAS-bla, beta-lactamase ratio, antagonist mode. The procedure, abridged: as §1
Test [17] is described as follows: qHTS assay for environmental chemicals that activate the Aryl hydrocarbon Receptor (AhR) signaling pathway (AID 651777). Further: % of control where 0% means no effect; nearly all actives have a fitted effect of over 15% in size. Particulars: 1A2-DRE human hepatoma cells, luciferase, 24 h; activation: stronger effect = higher value. In short, it runs like this: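 Human hepatoma 1A2-DRE cells, stably carrying a dioxin response element and CYP1A2 promoter driving luciferase, were exposed to compounds for 24 hr at 37 C and 5% CO2. Luciferase signal was then read after 30 min One-Glo at room temperature.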

A short description of test [18]: qHTS assay for small molecule agonists of the antioxidant response element (ARE) signaling pathway measured by Nrf2-dependant transcriptional activity (AID 720636; active means well fitted curve in the direction sought with a large enough effect in the repeat runs; an effect the other way counts as inactive or inconclusive; further: % of control where 0% means no effect). Particulars: ARE-luc HepG2, Nrf2 luciferase reporter, 16 h; series mostly up to 92.4 µM. In short, it runs like this:
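ARE-luc HepG2 cells carrying an Nrf2-responsive luciferase reporter were plated in medium with 1% dialyzed FBS, left 6 hr at 37 C to attach, then exposed to compound for 16 hr. Luciferase luminescence was read after ONE-Glo addition.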

Test [19] concerns the target Nuclear receptor subfamily 1 group I member 2 (Rattus norvegicus) (UniProt Q9R1A7). The test is described as follows: qHTS assay for small molecule activators of the rat pregnane X receptor (rPXR) signaling pathway (AID 651751; call rule not given here; further: 0% is about no effect). The following applies: rPXR reporter cells, luciferase (One-Glo), 24 h.
Test [20] in a line: qHTS assay for small molecule activators of the human pregnane X receptor (PXR) signaling pathway (AID 720659; call rule not given here; further: 0% is about no effect). The following applies: DPX-2 HepG2 CYP3A4-luciferase, 24 h; series mostly up to 92.3 µM.

The structures appear in SMILES notation. Results filed as inconclusive are left out. The source made the active and inactive calls. Unless noted, the call rests on the fitted dose curve; in most records, active means well fitted curve in the direction sought with a large enough effect; inconclusive means small, poorly fitted or top-dose-only effect, or another doubt; inactive means no such curve, though single readings can be large; an effect the other way counts as inactive or inconclusive.

This is an account of results in PubChem BioAssay (NCATS).

Glucocorticoid receptor (Homo sapiens), sequence (P04150 whole entry, looked up): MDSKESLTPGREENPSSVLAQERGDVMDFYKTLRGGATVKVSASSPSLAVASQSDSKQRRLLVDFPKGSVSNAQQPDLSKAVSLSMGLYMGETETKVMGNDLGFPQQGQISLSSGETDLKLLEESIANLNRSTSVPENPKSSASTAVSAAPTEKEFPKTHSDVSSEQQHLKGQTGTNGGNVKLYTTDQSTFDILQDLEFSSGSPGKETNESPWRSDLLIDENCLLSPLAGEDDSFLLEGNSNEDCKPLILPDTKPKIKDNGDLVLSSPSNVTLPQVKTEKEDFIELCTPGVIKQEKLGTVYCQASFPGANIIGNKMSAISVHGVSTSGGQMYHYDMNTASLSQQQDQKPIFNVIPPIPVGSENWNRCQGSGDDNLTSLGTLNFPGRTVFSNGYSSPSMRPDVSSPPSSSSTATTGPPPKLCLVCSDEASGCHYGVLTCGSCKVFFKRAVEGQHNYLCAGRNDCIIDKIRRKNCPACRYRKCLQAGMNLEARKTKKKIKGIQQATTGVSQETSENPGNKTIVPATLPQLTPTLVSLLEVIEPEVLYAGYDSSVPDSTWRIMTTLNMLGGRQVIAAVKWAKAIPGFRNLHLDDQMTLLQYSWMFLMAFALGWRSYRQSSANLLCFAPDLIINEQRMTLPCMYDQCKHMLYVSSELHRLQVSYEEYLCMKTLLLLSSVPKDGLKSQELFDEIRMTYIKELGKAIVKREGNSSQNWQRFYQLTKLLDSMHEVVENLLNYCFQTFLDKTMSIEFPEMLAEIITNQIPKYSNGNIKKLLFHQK
Vitamin D3 receptor (Homo sapiens), sequence (P11473 whole entry, looked up): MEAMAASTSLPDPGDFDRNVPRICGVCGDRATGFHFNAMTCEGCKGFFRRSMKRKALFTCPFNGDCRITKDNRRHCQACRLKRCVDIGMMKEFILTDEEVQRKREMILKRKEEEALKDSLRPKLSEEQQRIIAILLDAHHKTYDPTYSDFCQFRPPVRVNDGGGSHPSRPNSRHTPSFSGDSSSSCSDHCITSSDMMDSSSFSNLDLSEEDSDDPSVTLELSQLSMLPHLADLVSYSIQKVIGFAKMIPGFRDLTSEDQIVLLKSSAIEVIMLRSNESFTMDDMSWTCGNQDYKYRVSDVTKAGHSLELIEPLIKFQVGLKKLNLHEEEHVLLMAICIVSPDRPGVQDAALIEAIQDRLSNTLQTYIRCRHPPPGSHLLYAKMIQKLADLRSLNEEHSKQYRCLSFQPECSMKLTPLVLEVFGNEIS
Thyroid hormone receptor beta (Homo sapiens), sequence (P10828 whole entry, looked up): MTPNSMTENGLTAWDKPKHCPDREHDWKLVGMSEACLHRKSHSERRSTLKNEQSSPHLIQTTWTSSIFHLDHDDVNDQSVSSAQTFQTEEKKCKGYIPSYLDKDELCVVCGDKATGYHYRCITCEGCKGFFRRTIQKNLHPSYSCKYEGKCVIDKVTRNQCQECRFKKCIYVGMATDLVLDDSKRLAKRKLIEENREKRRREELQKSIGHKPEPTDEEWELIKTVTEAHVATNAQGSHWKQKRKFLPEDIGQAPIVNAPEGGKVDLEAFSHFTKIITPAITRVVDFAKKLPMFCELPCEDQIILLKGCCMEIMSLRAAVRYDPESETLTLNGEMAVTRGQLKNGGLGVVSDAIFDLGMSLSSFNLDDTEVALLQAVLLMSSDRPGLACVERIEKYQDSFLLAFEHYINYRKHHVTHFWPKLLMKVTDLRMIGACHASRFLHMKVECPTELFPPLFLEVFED
Nuclear receptor subfamily 1 group I member 2 (Rattus norvegicus), sequence (Q9R1A7 whole entry, looked up): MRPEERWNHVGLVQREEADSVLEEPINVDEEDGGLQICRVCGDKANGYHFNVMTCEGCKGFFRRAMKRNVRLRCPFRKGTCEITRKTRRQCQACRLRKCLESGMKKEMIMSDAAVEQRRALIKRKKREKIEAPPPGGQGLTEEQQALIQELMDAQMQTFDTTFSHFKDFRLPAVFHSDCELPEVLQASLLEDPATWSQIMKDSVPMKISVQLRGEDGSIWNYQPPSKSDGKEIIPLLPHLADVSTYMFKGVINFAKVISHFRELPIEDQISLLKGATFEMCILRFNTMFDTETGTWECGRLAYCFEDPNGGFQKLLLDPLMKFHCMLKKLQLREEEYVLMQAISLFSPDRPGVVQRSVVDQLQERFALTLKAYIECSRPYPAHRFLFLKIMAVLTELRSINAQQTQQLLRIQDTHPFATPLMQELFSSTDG
Peroxisome proliferator-activated receptor alpha (Homo sapiens), sequence (Q07869 whole entry, looked up, the tested form may be a part): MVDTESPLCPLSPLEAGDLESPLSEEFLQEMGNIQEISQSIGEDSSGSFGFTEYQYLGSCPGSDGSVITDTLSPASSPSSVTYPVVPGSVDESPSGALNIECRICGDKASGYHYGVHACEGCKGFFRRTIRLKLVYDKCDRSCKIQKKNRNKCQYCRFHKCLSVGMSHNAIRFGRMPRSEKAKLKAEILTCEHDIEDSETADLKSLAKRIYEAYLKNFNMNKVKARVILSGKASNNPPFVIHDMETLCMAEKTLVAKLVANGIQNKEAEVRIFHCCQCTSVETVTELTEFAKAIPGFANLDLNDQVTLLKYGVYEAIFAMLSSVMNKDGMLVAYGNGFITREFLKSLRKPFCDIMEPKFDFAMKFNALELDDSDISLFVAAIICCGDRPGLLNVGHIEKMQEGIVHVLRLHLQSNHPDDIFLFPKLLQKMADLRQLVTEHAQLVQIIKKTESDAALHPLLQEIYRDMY
Peroxisome proliferator-activated receptor gamma (Homo sapiens), sequence (P37231 whole entry, looked up): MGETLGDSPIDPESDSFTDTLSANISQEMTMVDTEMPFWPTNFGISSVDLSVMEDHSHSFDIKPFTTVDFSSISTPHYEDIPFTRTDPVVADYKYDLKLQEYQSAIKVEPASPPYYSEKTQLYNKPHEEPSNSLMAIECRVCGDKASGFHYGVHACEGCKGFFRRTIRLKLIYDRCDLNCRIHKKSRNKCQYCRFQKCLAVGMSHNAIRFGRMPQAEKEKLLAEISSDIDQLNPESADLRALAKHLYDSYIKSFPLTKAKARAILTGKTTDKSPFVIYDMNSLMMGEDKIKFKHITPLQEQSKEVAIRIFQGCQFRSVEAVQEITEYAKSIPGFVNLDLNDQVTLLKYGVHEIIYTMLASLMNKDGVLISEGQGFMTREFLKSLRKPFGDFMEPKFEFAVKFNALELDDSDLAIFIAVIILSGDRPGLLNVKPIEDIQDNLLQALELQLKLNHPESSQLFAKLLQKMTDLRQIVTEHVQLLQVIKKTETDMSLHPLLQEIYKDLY
Retinoic acid receptor RXR-alpha (Homo sapiens), sequence (P19793 whole entry, looked up): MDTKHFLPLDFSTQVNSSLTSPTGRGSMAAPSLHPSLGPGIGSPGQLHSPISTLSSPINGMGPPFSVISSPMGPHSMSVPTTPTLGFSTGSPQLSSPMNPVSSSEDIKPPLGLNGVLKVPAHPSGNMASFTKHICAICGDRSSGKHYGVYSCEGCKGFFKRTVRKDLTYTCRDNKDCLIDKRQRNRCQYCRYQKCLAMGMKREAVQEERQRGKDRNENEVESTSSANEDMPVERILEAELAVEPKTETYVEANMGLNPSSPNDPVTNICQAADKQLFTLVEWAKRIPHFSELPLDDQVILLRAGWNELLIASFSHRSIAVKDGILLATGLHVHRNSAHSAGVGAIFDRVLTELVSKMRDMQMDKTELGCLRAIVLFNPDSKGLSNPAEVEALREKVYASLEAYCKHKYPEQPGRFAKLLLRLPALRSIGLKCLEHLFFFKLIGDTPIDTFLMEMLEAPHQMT

For `CC(C)C[C@H](NC(=O)OCC1c2ccccc2-c2ccccc21)C(=O)O`, the activation in [1] was -5.5% (inactive); in test [5], -3.17% (inactive); in test [6] it was 1.69% (inactive). For the same molecule, the max response in test [2] was 59%; in test [7], 11.8% (inactive); in [8] it was -7.25% (inactive); in test [9], -22.2% (inactive). The Potency entry in [3], in test [4] and in test [10] was “inactive” in each case.
Regarding `CO[Si](CCCOCC1CO1)(OC)OC` (stereo not drawn), the activation in test [1] was -3.61% (inactive); in test [5], 1.09% (inactive); in test [6], -2.38% (inactive); in [17] it was -0.88% (inactive). Further, the Potency entry in test [11], in test [3], in [4], in [18] and in [10] was “inactive” throughout. Besides, the max response is 37.6% in [2]; -16.2% in test [14]; -4.61% in [15]; -3% (inactive) in test [16]; -2.05% (inactive) in test [8]; -2.39% (inactive) in test [9]. Moreover, the outcome in [12] and in [13] was inactive. Besides, the Potency in test [7] was 39.8 µM (active).
For the molecule `CCOCCOCCOC(C)=O`, the activation in [1] is -7.35% (inactive); in test [17] it was -0.223% (inactive). Also, the Potency entry in test [11], in test [4] and in test [10] was “inactive” in each case. In addition, the max response in test [2] is 31.4%; in test [14] it was 0.881%; in test [15] it was -12.8%; in test [16], 7.1% (inactive); in test [7] it was 0.0175% (inactive); in test [8], 2.87% (inactive). Further, the max response in test [9] was 0.368% (inactive); in test [19] it was 0.7% (inactive). Further, the outcome in test [12], in test [13] and in test [20] was inactive.
As for `COC(=O)CCSCCC(=O)OC`, the activation in test [1] is 8.88% (inactive); in test [6] it was -0.163% (inactive). In addition, the Potency result in test [11], in test [4], in test [18] and in test [10] was “inactive” throughout. Besides, the max response in test [2] is 13.2%; in test [15] it was -8.85%; in test [16], -2.91% (inactive); in test [7], -1.49% (inactive); in test [8] it was 1.34% (inactive); in test [9], -5.77% (inactive). Further, in [19], the max response is 0.101% (inactive). Also, the molecule was called inactive in [20].
`O=C(O)c1cc2ccccc2cc1O`: the activation was 2.47% (inactive) in [1] and 0.405% (inactive) in test [6]. The Potency result in test [11], in test [3], in test [4] and in [10] was “inactive” each time. In test [13], the result was inactive. For the same molecule, the max response in test [14] is 18.1%; in test [15], 2.59%; in test [16], -6.59% (inactive); in test [7] it was 7.01% (inactive); in [8], -1.53% (inactive); in test [9] it was -12.6% (inactive). In addition, the max response in test [19] was 0.928% (inactive).
Regarding `CCCCCCC(O)CCCCCCCCCCC(=O)O` (stereo not drawn), the activation was -3.25% (inactive) in test [1] and -0.827% (inactive) in test [17]. Further, the max response in test [2] is 31.3%; in test [14], -2.57%; in test [8] it was -0.036% (inactive); in test [19] it was 0.495% (inactive). The Potency entry in [3], in test [4], in test [18] and in test [10] was “inactive” each time. The outcome in test [13] and in [20] was inactive. In addition, the Potency in test [7] is 31.6 µM (active).
As for `CCOC(=O)C(C)Oc1ccc(Oc2nc3ccc(Cl)cc3o2)cc1` (stereo not drawn), the activation in test [1] is 19.6% (inactive); in test [5], -9.4% (inactive); in test [6], 2.54% (inactive); in test [17] it was 0.871% (inactive). The Potency result in [11] and in [3] was “inactive” each time. Also, the max response in [2] was -2.48%; in test [14] it was 11.3%; in test [7] it was 26% (inactive); in [8] it was 6.64% (inactive); in test [19], -9.57% (inactive). Further, the result in test [13] and in test [20] was inactive.
